Screens from PubChem.
Sampled rows, rich in hits. Any-hit rate of the full collection: about 2.3%.
Nrf2 activator = Nrf2 pathway activation; AREc32 ARE-luciferase reporter (MCF7-derived line), luminescence, 24 h; actives 0.31% (n = 410,000); Potency, µM (top dose mostly 46.1 µM), for the others: top-dose activation, usual class: activators; AID 624171; note: potency is the fitted concentration of half-maximal effect; % of control where 0% means no effect; nearly all actives have a fitted effect of over 65% in size
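Reporter line AREc32 (ARE-Fluc), seeded overnight in OPTI-MEM with 5% FBS; compound pin-transferred, 24 hr at 37 deg C, 5% CO2; luminescent read-out.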
Anesthetic bind = candidate novel general anesthetic via apoferritin binding; Potency, µM (series often up to 77.5 µM), without a hit: at the highest dose activity change, negative = displacement, usual class: inhibitors; apoferritin/1-aminoanthracene competitive binding, fluorescence; P02791; AID 485281; actives 0.074% (n = 350,000); note: potency is the fitted concentration of half-maximal effect; % is set by controls: 0 for no effect and ±100 for the full control effect; nearly all actives have a fitted effect of over 20% in size
Target sequence (P02791 2-175 limits assumed): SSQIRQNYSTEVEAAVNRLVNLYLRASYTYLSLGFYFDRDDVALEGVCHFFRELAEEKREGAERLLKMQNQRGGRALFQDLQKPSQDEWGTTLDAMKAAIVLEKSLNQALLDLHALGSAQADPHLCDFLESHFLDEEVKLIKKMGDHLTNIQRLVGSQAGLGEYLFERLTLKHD
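Apoferritin-based anesthetic binding model; compound displacement of fluorescent 1-AMA measured as endpoint fluorescence after 10 minutes at room temperature, scaled to free-ligand and complex controls.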
Giardia kill = Giardia lamblia killing. activity change, % at 7.66 µM, hits read low. actives 0.15% (n = 340,000). Giardia lamblia trophozoite viability; in the data active = activity change below about -80%; inconclusive = between about -30% and that limit;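 note: parasites exposed to compound for two days anaerobically before the ATP read; % is set by controls: 0 for no effect and ±100 for the full control effect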
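Viability, read as ATP luminescence: trophozoites at 100 cells/well, compound added, 48 hrs anaerobic at 37 deg C, then 15-30 min room-temperature development before reading.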
mIDH1 inhibitor = human IDH1 R132H inhibition | O75874 | IDH1-R132H enzyme, NADPH consumption, diaphorase/resazurin fluorescence | Potency, µM (highest dose often 76.6 µM), for the others: at the highest dose activity change, negative = inhibition, hits mostly inhibitors | actives 0.093% (n = 390,000) | AID 602179; note: potency is the fitted concentration of half-maximal effect; % is set by controls: 0 for no effect and ±100 for the full control effect; nearly all actives have a fitted effect of over 65% in size
Target sequence (O75874 whole entry R132H, stated change not applied): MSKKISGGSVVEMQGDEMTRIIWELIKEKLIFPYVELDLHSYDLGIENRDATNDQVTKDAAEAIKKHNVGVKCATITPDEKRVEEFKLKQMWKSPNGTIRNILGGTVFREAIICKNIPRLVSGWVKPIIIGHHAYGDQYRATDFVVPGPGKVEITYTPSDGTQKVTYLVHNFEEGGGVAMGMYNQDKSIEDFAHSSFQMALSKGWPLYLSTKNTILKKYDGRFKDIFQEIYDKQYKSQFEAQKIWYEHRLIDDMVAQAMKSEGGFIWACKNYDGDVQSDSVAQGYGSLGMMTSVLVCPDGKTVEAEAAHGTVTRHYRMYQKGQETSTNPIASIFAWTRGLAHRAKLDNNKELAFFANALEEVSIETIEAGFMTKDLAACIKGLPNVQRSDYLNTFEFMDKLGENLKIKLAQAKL
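IDH1-R132H (0.5 ug/mL dispensed) in pH 7.5 Tris buffer was preincubated 30 min with compound, then given a substrate mix of 0.016 mM NADPH and 2 mM alpha-KG for 80 min at room temperature; remaining NADPH was read by diaphorase/resazurin fluorescence.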
Nrf2 inh = blocks Nrf2 signaling; Potency, µM (series often up to 46 µM), for inactives: at the top dose activity change, negative = inhibition, most hits filed as inhibitors; actives 2.1% (n = 360,000); AID 504444; A549 ARE-Fluc reporter, luciferase luminescence, 18-24 h; note: potency is the fitted concentration of half-maximal effect; % is set by controls: 0 for no effect and ±100 for the full control effect; nearly all actives have a fitted effect of over 60% in size
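Cells were seeded and rested 2 h, then exposed to compounds for 18-24 h. CellTiter-Fluor was read first as a viability measure. BugLite was added 15 min before the final luminescent read of ARE-luciferase activity in A549 cells.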
A549 tox = A549 cytotoxicity, counter-screen for Nrf2 inhibitors. AID 504648. Potency, µM (doses to about 46 µM), without a hit: at the top dose activity change, negative = cytotoxicity, hits mostly inhibitors. actives 0.16% (n = 390,000). A549 ARE-Fluc cells, CellTiter-Fluor viability, 18-24 h; note: potency is the fitted concentration of half-maximal effect; % is set by controls: 0 for no effect and ±100 for the full control effect
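Cytotoxicity counterscreen: CellTiter-Fluor fluorescence was measured in A549 ARE_Fluc cells after 18-24 h of compound exposure in a concentration series. The subsequent BugLite luminescent read reports ARE-luciferase activity.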
Numbers without * were called inactive; [ ] = dose if it differs, or a comment. Unless noted, calls come from the whole dose curve; as a rule, active = well fitted curve in the direction sought with a large enough effect; inconclusive = small, poorly fitted or top-dose-only effect, or another doubt; inactive = no such curve, though single readings can be large; an effect the other way counts as inactive or inconclusive.

Results for Cc1ccc(NS(=O)(=O)c2cc3c(cc2F)NC(=O)CC3)cc1C ?
Nrf2 inh: -24%; A549 tox: 1%

What do the screens show for `COc1cc(/C=N/N=C2/C(=O)Nc3ccccc32)cc(OC)c1O`?
Nrf2 activator: 11µM*; Anesthetic bind: -4%; Giardia kill: 21; mIDH1 inhibitor: 7%; Nrf2 inh: 16%; A549 tox: 2%

What do the screens show for `COc1ccc(C2/C=C\CN(C(=O)Nc3ccc(C(F)(F)F)cc3)CC(=O)N2Cc2ccc(F)cc2)cc1` (stereo unspecified)?
Nrf2 activator: 0%; Anesthetic bind: -4%; Giardia kill: -24; mIDH1 inhibitor: -5%[38.3 µM]; Nrf2 inh: 23µM*; A549 tox: -4%

How did CCNc1nc(NCc2ccc(F)cc2)c2cnn(C)c2n1 do in these assays?
Nrf2 activator: 0%; Anesthetic bind: 7%; A549 tox: 2%

How did CCOC(=O)c1cccc(NC(=O)CCc2c(C)nn(-c3ccc(N4CCCCC4)nn3)c2C)c1 do in these assays?
Nrf2 activator: 6%; Anesthetic bind: -14%; mIDH1 inhibitor: 33%; Nrf2 inh: -28%; A549 tox: -2%

What do the screens show for `COc1ccc(-c2cc(C3CCN(c4ccc(C(C)=O)cc4[N+](=O)[O-])CC3)[nH]n2)cc1`?
Nrf2 activator: -1%; Anesthetic bind: -19%; Giardia kill: 2; mIDH1 inhibitor: -1%; Nrf2 inh: 16µM*; A549 tox: inconclusive

What do the screens show for `Cc1ccccc1-c1nc(CS(=O)(=O)CC(=O)NCc2ccccc2)c(C)o1`?
Nrf2 activator: -1%; Anesthetic bind: -21%; Giardia kill: 10; mIDH1 inhibitor: 15%; Nrf2 inh: -9%; A549 tox: -2%

How did CCn1c2ccccc2c2cc(CN3CCN(Cc4ccc(Br)cc4)CC3)ccc21 do in these assays?
Nrf2 activator: -2%; Anesthetic bind: 47%; mIDH1 inhibitor: 0%; Nrf2 inh: 2%; A549 tox: 1%

What do the screens show for `CCSc1nc(-c2ccc(OC)cc2)nc2c1Cc1c(CO)cnc(C)c1O2`?
Nrf2 activator: -1%; Anesthetic bind: 2%; mIDH1 inhibitor: -21%; Nrf2 inh: 21%; A549 tox: 2%

What do the screens show for `O=C(NCCc1c[nH]c2ccccc12)C(=O)NCC1OCCN1S(=O)(=O)c1ccc(Cl)cc1` (stereo unspecified)?
Nrf2 activator: -1%; Anesthetic bind: -7%; Giardia kill: -5; mIDH1 inhibitor: 0%; Nrf2 inh: 23µM*; A549 tox: -12%

What do the screens show for `COc1ccc(-n2nc([N+](=O)[O-])c(=NCCc3ccc(Cl)cc3)n2O)cc1`?
Nrf2 activator: 0%; Anesthetic bind: -23%; Giardia kill: -84*; mIDH1 inhibitor: 2%; Nrf2 inh: 7%; A549 tox: -10%

Results for C=C(C)n1c(=O)n(Cc2ccc(C)cc2)c2ccccc21 ?
Nrf2 activator: 0%; Anesthetic bind: -10%; Giardia kill: 10; mIDH1 inhibitor: 5%; Nrf2 inh: 16µM*; A549 tox: -22%

What do the screens show for `COC(=O)N(C)C[C@@H]1OCc2ccccc2-c2c(n(C)c3ccccc23)C(=O)N([C@H](C)CO)C[C@@H]1C`?
Nrf2 activator: -1%; mIDH1 inhibitor: -2%

How did N#Cc1c(NC(=O)c2cc(-n3cnnc3)ccc2Cl)sc2c1CCCC2 do in these assays?
Nrf2 activator: 11%; Anesthetic bind: -15%; Giardia kill: -2; mIDH1 inhibitor: 3%; Nrf2 inh: 23µM*; A549 tox: -18%

Results for Oc1ccc(Br)cc1C1C=C(c2ccc3c(c2)OCO3)NC(c2ccc(F)c(Br)c2)N1 (stereo unspecified) ?
Giardia kill: -14; Nrf2 inh: inconclusive; A549 tox: -17%

What do the screens show for `O=C(C=Cc1ccco1)c1ccc2ccccc2c1`?
Nrf2 activator: 7.9µM*; Giardia kill: 22; mIDH1 inhibitor: 7%; Nrf2 inh: inconclusive; A549 tox: -3%

What do the screens show for `CC(=O)NN1C(=O)/C(=C\c2ccc(Br)o2)SC1=S`?
Nrf2 activator: 16µM*; Anesthetic bind: -15%; Giardia kill: 0; mIDH1 inhibitor: 2%; Nrf2 inh: -12%; A549 tox: -7%

How did O=C(Nc1ccc2oc(-c3ccccc3F)nc2c1)c1ccc2c(c1)OCCO2 do in these assays?
Nrf2 activator: 0%; Anesthetic bind: -8%; Giardia kill: -9; mIDH1 inhibitor: 9%; Nrf2 inh: 13µM*; A549 tox: inconclusive

How did Cc1cccc(-c2ccc3ncnc(NCc4cccs4)c3c2)c1 do in these assays?
Nrf2 activator: -1%; Giardia kill: -24; Nrf2 inh: 21µM*; A549 tox: -3%

How did Cc1cccc(C(=O)Nc2scc(-c3ccc(Br)cc3)c2C(=O)O)c1 do in these assays?
Nrf2 activator: -1%; Giardia kill: -1; mIDH1 inhibitor: 18%; Nrf2 inh: 12µM*; A549 tox: -15%

How did Cc1ccc(CSC(Nc2ccc(F)cc2)=C(C#N)C#N)cc1 do in these assays?
Nrf2 activator: 26%; Anesthetic bind: -10%; Giardia kill: 13; mIDH1 inhibitor: 0%; Nrf2 inh: 21µM*; A549 tox: inconclusive

Results for COc1ccc(CNc2nc(NCc3ccc(OC)cc3)c3ncn(C4CCCCC4)c3n2)cc1 ?
Anesthetic bind: 167%

What do the screens show for `COc1ccc(C(O)(C2CCCCC2)C(CN2CCOCC2)c2ccccc2)cc1` (stereo unspecified)?
Nrf2 activator: 0%; Anesthetic bind: 1%; Giardia kill: -20; mIDH1 inhibitor: -15%; Nrf2 inh: 21µM*; A549 tox: -16%

What do the screens show for `CSc1nc(Nc2ccc(C)cc2)c(C#N)c(-c2ccccc2)n1`?
Nrf2 activator: 1%; Anesthetic bind: 68%; mIDH1 inhibitor: 3%; Nrf2 inh: 26%; A549 tox: -5%

Results for O=C(CC1SC(N2CCCCC2)=NC1=O)Nc1cccc(C(F)(F)F)c1 (stereo unspecified) ?
Nrf2 activator: 2%; Anesthetic bind: -11%; Giardia kill: -17; mIDH1 inhibitor: -1%; Nrf2 inh: 21µM*; A549 tox: -11%

What do the screens show for `COc1ccc(C(=O)CC(=O)C(=O)Nc2ccc(Cl)cc2)cc1`?
Nrf2 activator: 2%; Anesthetic bind: -3%; Giardia kill: -8; mIDH1 inhibitor: -10%; Nrf2 inh: 6%; A549 tox: 0%

How did Cc1ccc(C)c2sc(N3CCN(C(=O)C(C)(C)C)CC3)nc12 do in these assays?
Nrf2 activator: 0%; Anesthetic bind: -23%; mIDH1 inhibitor: -3%; A549 tox: 7%

What do the screens show for `CC(C)(C)C(=O)NC(=S)Nc1ccc(Cc2ccncc2)cc1`?
Nrf2 activator: 2%; Anesthetic bind: inconclusive; Giardia kill: -21; mIDH1 inhibitor: 1%; Nrf2 inh: inconclusive; A549 tox: -19%

What do the screens show for `CCOC(=O)c1ccc(NC(=O)CSc2nc3cccnc3n2C)cc1`?
Nrf2 activator: 0%; Anesthetic bind: 7%; Giardia kill: -7; mIDH1 inhibitor: 6%; Nrf2 inh: 21µM*; A549 tox: -8%
